# From the supplement of paper PMC3334620
# Over roughly 33,000 sequences, “E-score (-0.5 to 0.5)” has its median near -0.0014; the highest 2% begin near 0.25. The list comes from a sample in which the highest values are over-represented; it also holds similar and randomly drawn sequences.
# Target: T1, Cad1 (UniProt P24813)
# T1 sequence: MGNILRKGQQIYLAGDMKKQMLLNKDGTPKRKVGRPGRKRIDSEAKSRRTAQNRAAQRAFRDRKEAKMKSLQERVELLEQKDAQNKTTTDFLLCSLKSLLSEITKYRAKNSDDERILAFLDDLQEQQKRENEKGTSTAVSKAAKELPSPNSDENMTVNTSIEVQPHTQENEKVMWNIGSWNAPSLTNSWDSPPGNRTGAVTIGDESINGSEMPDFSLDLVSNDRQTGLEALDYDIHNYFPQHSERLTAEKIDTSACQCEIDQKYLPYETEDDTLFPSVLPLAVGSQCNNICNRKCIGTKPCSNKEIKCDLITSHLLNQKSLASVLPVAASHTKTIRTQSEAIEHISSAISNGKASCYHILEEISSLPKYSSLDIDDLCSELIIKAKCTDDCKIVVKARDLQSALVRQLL
# Test: PBM E-score (8-mer binding enrichment) (E-score (-0.5 to 0.5)); higher = stronger / more preferred TF binding
# Details: protein concentration: 100 nM; construct: GST-full length
# Method: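 Universal 'all 10-mer' protein binding microarrays (Agilent AMADID 015681) probed with GST-tagged S. cerevisiae TFs (full-length or DBD) made by in vitro transcription/translation (PURExpress), about 100-200 nM. Bound TF was detected with fluorescent anti-GST. Each ungapped 8-mer (which stands for itself and its reverse complement) is scored by the PBM enrichment score (E-score), a modified Wilcoxon-Mann-Whitney statistic from -0.5 to +0.5, computed with the Universal PBM Analysis Suite. Scale: above 0.35 generally sequence-specific binding.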
row,Sequence,PBM E-score
1,ATGAAAAA,0.27
2,CTATTTGC,-0.0458
3,AAATCGGG,0.0578
4,ATCGCCCG,-0.0312
5,ACTGGTCA,-0.0283
6,AGGCAGGG,-0.133
7,ATTATTAC,0.0832
8,CGGGACTA,-0.22
9,ATAATTTG,0.278
10,ATCGCGAC,0.195
11,CAATTCGC,0.322
12,AGTCACTA,0.0232
13,AACAATAC,0.135
14,CGAGCGAG,0.258
15,AAAAGAAC,0.118
16,CCTAGATA,-0.0467
17,GACAAAGC,0.06
18,CAGGATCA,-0.0245
19,GCATTAAA,0.103
20,GACGCTGA,0.0912
21,ACGCGCGA,0.139
22,GACTATCC,-0.0732
23,TACCCAGA,0.109
24,GTGCGCTA,0.0718
25,TGGAGTAA,0.149

row,Sequence,PBM E-score
1,CCAGTCGG,-0.238
2,ACTGACCA,-0.105
3,AAACGGAC,-0.00593
4,ACTAATCC,0.242
5,ATATCATA,0.166
6,AGTTAAAA,0.14
7,CTGACAAG,0.101
8,CTTGAATA,0.118
9,CATCGCGA,0.25
10,CTATACTA,0.0535
11,GCTAAGCC,-0.109
12,AATCATAC,0.0986
13,AACCTTGG,-0.168
14,ATTAGTTG,0.216
15,AATCGGAG,0.0523
16,GGTGTTAA,0.0749
17,AAATAGTG,0.258
18,CAATATAA,0.283
19,ACTTACGG,0.0069
20,GCTTACGA,0.258
21,CCAGACAA,0.0234
22,CTGCTGAC,0.275
23,ACCGCGGA,0.207
24,AGCGAAGA,-0.118
25,CGGCTGTA,-0.112

row,Sequence,PBM E-score
1,CCTCCATC,-0.237
2,AATACACT,0.158
3,AATATTTC,0.264
4,TCTTACCA,-0.131
5,TCCACGGA,0.282
6,CAAGACAG,-0.0259
7,CTCGCTCA,0.138
8,AGTATATA,0.285
9,GCTGAACC,-0.0931
10,AGTCCACA,-0.141
11,AATAAGCT,0.234
12,CCGTTGGA,-0.182
13,TCTTAGCA,-0.0984
14,CGTTAGCC,0.0683
15,CTTATTAA,0.42
16,GGGTCTAC,-0.0723
17,GGAAGACA,-0.0527
18,CGCCAACA,0.157
19,ACCCGCGT,-0.00317
20,GATCCGTA,-0.0959
21,ACGTAATG,0.147
22,AATATAGG,0.123
23,CGCAGACG,0.257
24,AGATGAAA,0.02
25,ACATTGTG,-0.0593

row,Sequence,PBM E-score
1,AATTCGCC,0.154
2,AGGCAGAG,-0.0635
3,GGACAGAA,0.0717
4,AATCCGAT,0.25
5,GATTAAAC,0.0432
6,AAACATAG,-0.0611
7,ATTACACC,0.108
8,GTTGCAGA,-0.0187
9,CGAAGAGA,0.106
10,AACCTGCG,-0.142
11,AGTGTCTG,0.15
12,CAATATTC,0.0508
13,AAGCGACT,-0.0195
14,ACGGACTC,-0.0126
15,GTAAGCGA,0.281
16,AACCAGAC,-0.0829
17,CGTACCAA,0.256
18,AGCGCTAA,0.212
19,ACACAGAT,0.0606
20,AGACGCAC,0.0398
21,AAGATTAG,0.144
22,ATTGCGCC,-0.061
23,ATTAGTGG,0.163
24,CGCACCGA,-0.0919
25,AGGAATTG,0.0938

row,Sequence,PBM E-score
1,GCGTCGAC,0.252
2,ACAACGAA,0.145
3,ATATCGCA,-0.0511
4,TAGTAACA,0.255
5,GTAATCAA,0.253
6,GTACTTCA,0.251
7,AGCGTGAG,-0.0272
8,ACCGATTA,0.123
9,CGCTGTAG,-0.0927
10,GATATGGA,0.266
11,GGGCAACA,-0.0207
12,AATATGGA,0.0714
13,CGCATGCC,0.252
14,AATTCCAC,0.111
15,CTCCCGCC,-0.163
16,ACGCTCCA,0.0354
17,TATAGGAA,0.127
18,GAATATTC,0.338
19,TCATGACA,0.301
20,ACCCTCTC,-0.183
21,ACATAACA,0.273
22,GACTCTAA,-0.118
23,CATGACAA,0.165
24,ATGAAAAG,0.0321
25,AGTCGGCG,0.0599

row,Sequence,PBM E-score
1,GACGGAGA,0.038
2,AAGATCCA,-0.089
3,ATGACTAG,-0.129
4,AGTATATG,0.0763
5,GATATTCC,0.0127
6,GGCTTAAC,0.0615
7,CCGACAAG,-0.0166
8,TGCTGACA,0.334
9,ATACGTAT,0.298
10,CATCTCCA,0.09
11,GTAATTAC,0.33
12,CCCTGTGA,-0.161
13,ATAACAAA,0.312
14,CACAGGAC,-0.0449
15,CTGATTAA,0.362
16,CACCGAAA,0.12
17,CGAACAAG,0.128
18,ATGCGCAA,0.107
19,CGCGATTC,0.268
20,CGATATTC,0.173
21,CAGCTTCA,0.0676
22,ACTACTGC,-0.0336
23,GCACCTCA,0.0626
24,GGGCCTCA,-0.0631
25,ACTATTGG,0.025

row,Sequence,PBM E-score
1,ATCAGCAA,0.122
2,CACCGATG,-0.179
3,AGGACGCG,-0.00704
4,ATGCCTTA,-0.158
5,ATTAGGGC,-0.0576
6,GTGCCGAA,-0.0386
7,AAGTAACG,-0.0002
8,ACGAATAC,0.132
9,AATCAGCT,0.274
10,ATTTTTAG,0.0211
11,ACTCGAGG,0.107
12,CAATTACA,0.241
13,ACTAAGCA,0.181
14,AATGCGCT,0.0389
15,AAACCCAG,0.0892
16,CCCGCTCC,-0.37
17,GACAAATA,0.293
18,AGTTATAT,0.101
19,CTTCATGA,0.207
20,GGTCTCAA,-0.0801
21,AGATTACC,0.107
22,CGCAGACA,0.122
